# A selection: hits, their analogues and other compounds. The true share with any hit is near 11%.
# HEK cytotox: Cytotoxic Profiling in HEK 293 Cell Line of Diverse Libraries Using Quantitative High-Throughput Screening; hit rate 6.6% among 94,000; AID 1345083, 2018; Potency, µM (top dose mostly 115 µM), actives largely listed as inhibitors; HEK 293 viability, ATP luminescence (CellTiter-Glo), 48-72 h; active = well fitted curve in the direction sought with a large enough effect; inconclusive = small, poorly fitted or top-dose-only effect, or another doubt; inactive = no such curve, though single readings can be large; an effect the other way counts as inactive or inconclusive; also: nearly all actives have a fitted effect of over 60% in size
#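 Cytotoxicity was scored by loss of ATP-coupled luminescence (CellTiter-Glo) in HEK 293 cells. Compound treatment ran 48 or 72 hr at 37 degree Celsius, 5% CO2, 95% humidity.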
# hNpr1 antagonist: Natriuretic polypeptide receptor (hNpr1) antagonism - Primary qHTS; Atrial natriuretic peptide receptor 1 (Homo sapiens), P16066; HEK293 hNpr1 GloSensor cGMP, ANP-stimulated luminescence; Potency, µM (highest dose often 46.3 µM), most hits filed as inhibitors; hit rate 1.6% among 76,000; also: nearly all actives have a fitted effect of over 60% in size
#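 Compound pre-incubated 30 min at room temperature on GloSensor-loaded HEK293 cells stably carrying hNpr1 and the pGS-40F cGMP biosensor. Stimulation uses hNppA at 0.1 nM final; luminescence is taken at baseline and 20 min post-agonist.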
# 3T3 cytotox: Cytotoxic Profiling in NIH 3T3 Cell Line of Diverse Libraries Using Quantitative High-Throughput Screening; Potency, µM (highest dose often 96.7 µM), usual class: inhibitors; AID 1345082, 2018; NIH 3T3 viability, CellTiter-Glo ATP luminescence, 48-72 h; hit rate 4.3% among 94,000; active = well fitted curve in the direction sought with a large enough effect; inconclusive = small, poorly fitted or top-dose-only effect, or another doubt; inactive = no such curve, though single readings can be large; an effect the other way counts as inactive or inconclusive; also: nearly all actives have a fitted effect of over 55% in size
#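 Luminescent ATP readout (CellTiter-Glo, 10 min RT) after 48 or 72 hr compound exposure of NIH 3T3 cells seeded at 400 cells/well in 1536-well format; quantitative HTS.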
# Luciferase inh: Firefly luciferase inhibition profiling of diverse chemical library using quantitative high-throughput screening. Luciferin 4-monooxygenase (Photinus pyralis), P08659. purified P. pyralis luciferase, luminescence, biochemical. Potency, µM (top dose mostly 115 µM), actives largely listed as inhibitors. hit rate 2.5% among 76,000. AID 1347043, 2019; active = well fitted curve in the direction sought with a large enough effect; inconclusive = small, poorly fitted or top-dose-only effect, or another doubt; inactive = no such curve, though single readings can be large; an effect the other way counts as inactive or inconclusive; also: nearly all actives have a fitted effect of over 65% in size
#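 Cell-free enzyme assay, 10nM P. pyralis luciferase, luciferin and ATP each at 10uM. Inhibition profiled over a 6-point titration, read as luminescence.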
# Npr1 antag conf: Natriuretic polypeptide receptor (hNpr1) antagonism - Confirmation; hit rate 76% among 1,400; shares compounds with hNpr1 antagonist; AID 1347044, 2019; HEK293 hNpr1 cGMP GloSensor luminescence, ANP-stimulated; Potency, µM (highest dose often 57.6 µM), usual class: inhibitors; also: nearly all actives have a fitted effect of over 70% in size
# NPR2 antag: Natriuretic polypeptide receptor (hNpr2) antagonism - Subtype selectivity assay; shares compounds with hNpr1 antagonist; HEK293 hNpr2 GloSensor cGMP luminescence, CNP-stimulated; Potency, µM (highest dose often 57.6 µM), usual class: inhibitors; hit rate 67% among 1,400; also: nearly all actives have a fitted effect of over 70% in size
# Target sequence (P20594 whole entry, looked up): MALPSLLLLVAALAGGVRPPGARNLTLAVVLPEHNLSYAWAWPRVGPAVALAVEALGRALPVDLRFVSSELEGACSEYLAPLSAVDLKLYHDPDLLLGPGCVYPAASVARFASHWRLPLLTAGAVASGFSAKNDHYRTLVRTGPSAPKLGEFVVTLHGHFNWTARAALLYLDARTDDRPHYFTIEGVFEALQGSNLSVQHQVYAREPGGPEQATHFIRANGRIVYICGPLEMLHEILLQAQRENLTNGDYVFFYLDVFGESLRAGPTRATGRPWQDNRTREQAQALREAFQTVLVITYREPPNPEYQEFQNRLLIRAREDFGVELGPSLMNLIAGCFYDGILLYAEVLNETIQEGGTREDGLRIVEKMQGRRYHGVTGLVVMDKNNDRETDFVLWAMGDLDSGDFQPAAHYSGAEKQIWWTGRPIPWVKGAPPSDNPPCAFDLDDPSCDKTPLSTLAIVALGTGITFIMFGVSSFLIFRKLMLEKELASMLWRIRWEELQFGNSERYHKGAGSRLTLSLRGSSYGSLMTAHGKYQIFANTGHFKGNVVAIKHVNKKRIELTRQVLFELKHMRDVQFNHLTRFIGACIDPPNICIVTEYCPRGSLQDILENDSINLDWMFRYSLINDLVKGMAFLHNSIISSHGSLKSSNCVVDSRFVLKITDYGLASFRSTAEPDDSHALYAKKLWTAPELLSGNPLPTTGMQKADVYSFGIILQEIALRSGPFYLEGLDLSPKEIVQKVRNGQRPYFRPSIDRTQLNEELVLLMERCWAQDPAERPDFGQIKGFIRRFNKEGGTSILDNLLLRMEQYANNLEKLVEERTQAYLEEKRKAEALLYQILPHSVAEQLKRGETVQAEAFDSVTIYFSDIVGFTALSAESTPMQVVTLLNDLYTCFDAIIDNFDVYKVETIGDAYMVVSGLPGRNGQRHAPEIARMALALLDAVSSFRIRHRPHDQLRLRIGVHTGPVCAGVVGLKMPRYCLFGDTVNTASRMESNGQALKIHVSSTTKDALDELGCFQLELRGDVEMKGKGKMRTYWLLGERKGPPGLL
# FLuc counter: Natriuretic polypeptide receptor (hNpr1) antagonism - Confirmation firefly luciferase (FLuc) inhibition counterscreen | shares compounds with hNpr1 antagonist | purified FLuc enzyme, luminescence, Km substrate | Potency, µM (highest dose often 57.6 µM), actives largely listed as inhibitors | hit rate 0.7% among 1,400; active = well fitted curve in the direction sought with a large enough effect; inconclusive = small, poorly fitted or top-dose-only effect, or another doubt; inactive = no such curve, though single readings can be large; an effect the other way counts as inactive or inconclusive
# GloSensor ctrl: Natriuretic polypeptide receptor (hNpr1) antagonism - Counterscreen GloSensor control cell line | AID 1347051, 2019 | shares compounds with hNpr1 antagonist | hit rate 69% among 1,400 | Potency, µM (top dose mostly 57.6 µM), most hits filed as inhibitors | HEK293 GloSensor cGMP, SNP-stimulated, luminescence; also: nearly all actives have a fitted effect of over 70% in size
# Hits are given with their value; . = inactive; ? = inconclusive; / = not tested or not shown. Unless noted, calls follow the shape of the full dose curve.
SMILES,HEK cytotox,hNpr1 antagonist,3T3 cytotox,Luciferase inh,Npr1 antag conf,NPR2 antag,FLuc counter,GloSensor ctrl
O=C(NCCCN1CCCC1=O)c1csc(N2CCN(c3ccc(F)cc3)CC2)n1,?,.,.,.,/,/,/,/
O=C(NC[C@H]1Cn2c(-c3ccc4c(c3)OCCO4)cnc2CO1)Nc1ccccc1,100µM,?,89µM,.,?,?,.,.
COc1cccc(CN2CCc3nc(C(=O)NCC4CC4)oc3CC2)c1,?,.,?,.,/,/,/,/
CC(C)Oc1ccc(CNC(=O)c2cc3n(n2)CC(c2ccc(Cl)cc2)OC3)cc1 (stereo not given),?,?,?,.,?,.,.,.
COc1ccc(OCC2(C)COc3ccc(C(=O)Nc4ccccc4)cc3N2)cc1 (stereo not given),?,25.1µM,?,.,35.3µM,35.3µM,.,35.3µM
O=C(c1ccccc1Br)N1CCN(c2cc(-c3ccc(Cl)cc3)[nH]n2)CC1,?,2.5µM,25µM,.,19µM,19µM,.,12µM
CC1(COc2cccnc2)COc2ccc(C(=O)NCc3ccc4c(c3)OCO4)cc2N1 (stereo not given),?,25.1µM,?,.,31.4µM,31.4µM,.,22.2µM
Cc1ncsc1CN1CCC2(CC1)CC(CC(=O)NC1CC1)CCO2 (stereo not given),.,.,.,.,/,/,/,/
O=C(C1CC1)N1CCC2(CC1)CC(N(Cc1ccc(F)cc1)C1CC1)CCO2 (stereo not given),?,.,.,.,/,/,/,/
CN1C[C@@H](NC(=O)c2ccc3c(c2)OCO3)C[C@H]1c1nc(-c2ccc(Cl)cc2)no1,50µM,35µM,79µM,.,28µM,31µM,.,25µM
O=C(NCCc1ccccc1)C1CCc2ncc(-c3ccsc3)n2C1 (stereo not given),?,?,?,.,?,.,.,.
CC(C)CNC(=O)N1CCCC(c2noc(COc3ccccc3)n2)C1 (stereo not given),?,.,?,.,/,/,/,/
Cc1ncsc1CN1CCC2(CC1)CC(Cc1nc(-c3ccccc3)no1)CCO2 (stereo not given),18µM,10µM,?,.,12µM,17µM,.,14µM
COc1cccc(-c2ccc(C(=O)NCCNC(C)=O)cc2)c1,.,/,.,/,/,/,/,/
COCC(=O)NCCNC(=O)c1ccc(-c2cncnc2)cc1,.,/,.,/,/,/,/,/
CCn1ncc(NC(=O)Cn2ncc3cc(-c4cccc(OC)c4)ccc32)n1,.,?,.,?,/,/,/,/
c1ccc(CNC[C@H]2COCc3nc4ccccc4n32)cc1,?,22µM,?,.,35µM,31µM,.,28µM
O=C1COc2ccc(OCc3cncs3)nc2CN1Cc1ccccc1,?,.,?,.,/,/,/,/
CCNC(=O)N1CC(C(=O)NCc2cccc(C)c2)CC(c2ccc(F)c(C)c2)C1 (stereo not given),?,22µM,?,.,?,?,.,?
Cc1nn(-c2ccc(F)cc2)c(Oc2ccc(F)cc2F)c1CCC(=O)NCC1CC1,?,?,?,.,?,?,.,?
CC1(COc2cccnc2)COc2ccc(C(=O)NCc3ccc(F)cc3)cc2N1 (stereo not given),56.2µM,35.5µM,?,.,31.4µM,31.4µM,.,25µM
COCCn1c(=O)c(C(=O)NCc2ccc(F)c(F)c2)nc2cccnc21,.,/,.,/,/,/,/,/
c1ccc(-c2cc3c(cn2)NCCN(Cc2ccsc2)C3)cc1,?,.,?,?,/,/,/,/
Cc1cnc(CC2CCN(S(=O)(=O)c3cccs3)C2)n1CC1CC1 (stereo not given),?,.,.,.,/,/,/,/
O=C1N(C2CCCCC2)C[C@H]2CN(Cc3ccc(C(F)(F)F)cc3)CCN12,?,13µM,?,.,16µM,20µM,.,16µM
SMILES,HEK cytotox,hNpr1 antagonist,3T3 cytotox,Luciferase inh,Npr1 antag conf,NPR2 antag,FLuc counter,GloSensor ctrl
Cc1cnc(C2CCOCC2)n1CCNC(=O)c1cccn1C,.,/,.,/,/,/,/,/
COc1cccc(CNC(=O)C2CCN(c3cc(C(F)(F)F)ncn3)CC2)c1,.,?,.,.,?,?,.,?
CC1=C(C(=O)OC(C)C)C(c2ccc(Cl)cc2)N2C(CC(=O)N3CCCC3)=CSC2=N1 (stereo not given),?,?,?,.,.,?,.,.
O=C(Nc1cc(F)ccc1Cl)c1cc2n(n1)CC(c1ccc3c(c1)OCO3)OC2 (stereo not given),?,.,.,?,/,/,/,/
COCC(=O)N1CCCC(C(=O)N2CCCC(c3nc4ncccc4[nH]3)C2)C1 (stereo not given),.,/,.,/,/,/,/,/
COc1cccc(CN2CCC(Oc3ccc(-c4noc(C5CC5)n4)cc3)C2)c1 (stereo not given),40µM,11µM,?,.,?,?,.,27µM
COc1ccc(C(=O)N2CCn3c(nn(-c4ccc(Cl)cc4)c3=O)C2)cc1,.,/,.,/,?,22µM,.,27µM
Cn1nc(-c2ccncc2)cc1NC(=O)C1CCCC1,.,/,.,/,/,/,/,/
Cc1ccc(CNC(=O)N2CCC(Cc3ccc(C(=O)NC4CC4)cc3)CC2)cc1,?,?,?,.,?,?,.,?
CC(=O)N1CCC(Cc2ccc(C(=O)NC3CCN(Cc4ccccc4)CC3)cc2)CC1,?,11µM,?,.,24µM,?,.,24µM
CC(C)c1ccc(NC(=O)c2cc3n(n2)CC(c2ccc(Cl)cc2)OC3)cc1 (stereo not given),?,10µM,.,.,14µM,?,.,11µM
Cc1ccc(C2Cn3nnc(C(=O)N4CCN(C(=O)c5ccc(Cl)cc5)CC4)c3CO2)cc1 (stereo not given),.,.,.,.,/,/,/,/
O=C(N1CC(Oc2ccc(-c3nc(-c4ccccc4)no3)cc2)C1)C1(c2ccccc2)CC1,22µM,?,?,.,?,22µM,.,22µM
COc1ccc(C(=O)Nc2ccc(-c3noc([C@@H]4CCCN4Cc4ccc(OC(F)(F)F)cc4)n3)cn2)cc1,?,11.2µM,?,.,12.2µM,10.9µM,.,10.9µM

# Screening data: PubChem BioAssay, National Center for Advancing Translational Sciences (NCATS)
